Compounds with a hit are over-represented: about 2.7% of the library has one in this group of screens.
PAFAH1B2 FP inh = inhibitors of human PAFAH1B2 | recombinant PAFAH1B2, FP-rhodamine activity probe, fluorescence polarization | inhibition, % at 3.39 µM | 340,000 compounds, 1.2% hits | P68402 | AID 492953;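 active = inhibition above the mean of all tested compounds plus 3 SD, cut at about 24% in these data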
PAFAH2 inh = PAFAH2 (human) inhibition; recombinant PAFAH2, FP-rhodamine activity probe, fluorescence polarization; 340,000 compounds, 0.99% hits; AID 492956; inhibition, % at 3.39 µM;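 active = inhibition above the mean over all tested compounds plus 3 SD, cut at about 30% in these data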;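 also: inhibitors block probe labeling of enzyme so polarization drops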
TCR-CD3 inh = human TCR-CD3 binding inhibition. 360,000 compounds, 0.37% hits. TAMRA-labeled TCR probe fluorescence, biochemical. AID 651800. inhibition, % at 9.4 µM; in the data active = inhibition above about 19%;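 also: recombinant mutant TCR 2C K166C tagged with TAMRA read by polarization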
PAFAH1B3 inh = PAFAH1B3 (human) inhibition; AID 492972; 340,000 compounds, 0.28% hits; inhibition, % at 3.39 µM; recombinant PAFAH1B3, FP-rhodamine probe, fluorescence polarization; Q15102;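 active = inhibition above the screen-wide average of all tested compounds plus 3 SD, cut at about 25% in these data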
Target sequence (Q15102 whole entry, looked up): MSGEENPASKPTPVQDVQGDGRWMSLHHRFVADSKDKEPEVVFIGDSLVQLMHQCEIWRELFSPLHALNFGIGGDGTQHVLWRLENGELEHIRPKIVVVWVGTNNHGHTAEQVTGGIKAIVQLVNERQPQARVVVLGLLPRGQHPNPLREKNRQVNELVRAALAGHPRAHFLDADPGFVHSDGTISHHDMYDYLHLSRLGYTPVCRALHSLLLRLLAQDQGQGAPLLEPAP
pPAFAH inh = inhibitors of human plasma PAF acetylhydrolase (pPAFAH); Q13093; 330,000 compounds, 1.5% hits; AID 463082; inhibition, % at 3.39 µM; recombinant pPAFAH, FP-rhodamine probe fluorescence polarization;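 active = inhibition above the mean inhibition across the screen plus 3 SD, cut at about 25% in these data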;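 also: inhibitors block binding of the rhodamine activity-based probe so polarization drops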
Target sequence (Q13093 whole entry, looked up): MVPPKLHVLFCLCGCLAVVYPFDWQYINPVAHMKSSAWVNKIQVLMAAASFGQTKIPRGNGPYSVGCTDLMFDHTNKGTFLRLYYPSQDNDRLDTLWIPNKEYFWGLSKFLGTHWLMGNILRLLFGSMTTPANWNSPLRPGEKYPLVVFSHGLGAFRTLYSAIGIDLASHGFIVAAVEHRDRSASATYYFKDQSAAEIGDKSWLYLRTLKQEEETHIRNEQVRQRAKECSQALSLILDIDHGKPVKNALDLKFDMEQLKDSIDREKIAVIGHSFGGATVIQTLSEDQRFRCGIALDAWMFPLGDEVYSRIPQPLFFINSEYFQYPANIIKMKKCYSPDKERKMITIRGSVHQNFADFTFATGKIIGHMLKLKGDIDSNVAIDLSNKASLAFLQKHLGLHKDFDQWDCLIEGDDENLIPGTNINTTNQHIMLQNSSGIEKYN
Numbers stand for hits.

For CCN(CC)S(=O)(=O)c1ccc2c(c1)nc(-c1ccccn1)n2C the results were PAFAH1B2 FP inh inactive, PAFAH2 inh inactive, TCR-CD3 inh inactive, PAFAH1B3 inh inactive and pPAFAH inh inactive.
Screening CC(C)(C)c1ccc(C(=O)NCCC(=O)NNC(=O)COc2ccccc2F)cc1 returned PAFAH1B2 FP inh 25.3, PAFAH2 inh inactive, TCR-CD3 inh inactive, PAFAH1B3 inh inactive and pPAFAH inh inactive.
COc1ccccc1CN(C)C(=O)c1ccc(COc2ccccc2)cc1 was read as PAFAH1B2 FP inh inactive, PAFAH2 inh inactive, TCR-CD3 inh inactive, PAFAH1B3 inh inactive and pPAFAH inh inactive.
Screening CC1(C(=O)Nc2cccc3cccnc23)CCN1Cc1cccc2c1OCO2 (stereo not given) returned TCR-CD3 inh inactive.
For CC(=O)N1CCN(C(=O)c2ccc(NS(=O)(=O)c3ccc(Cl)c(Cl)c3)cc2)CC1 the results were PAFAH1B2 FP inh inactive, PAFAH2 inh inactive, TCR-CD3 inh inactive and PAFAH1B3 inh inactive.
For COC(=O)Nc1ccc(S(=O)(=O)N2CCC(C(=O)N3CCC(C)CC3)CC2)cc1 the results were PAFAH1B2 FP inh inactive, PAFAH2 inh inactive, TCR-CD3 inh inactive, PAFAH1B3 inh inactive and pPAFAH inh inactive.
Screening C=CC[C@H](CC(=O)NCCO)C(=O)N[C@H](COC(=O)[C@@H](CC=C)Cc1ccc(F)cc1)c1ccccc1 returned PAFAH1B2 FP inh 25.0, PAFAH2 inh inactive, TCR-CD3 inh inactive, PAFAH1B3 inh inactive and pPAFAH inh inactive.
Screening CC(=O)c1cccc(NC(=O)NCCc2ccc(Cl)cc2)c1 returned PAFAH1B2 FP inh 27, PAFAH2 inh inactive, TCR-CD3 inh inactive, PAFAH1B3 inh inactive and pPAFAH inh inactive.
Screening CCOC(=O)c1cnc2ccc(C)cc2c1Sc1ccccc1 returned PAFAH1B2 FP inh inactive, PAFAH2 inh inactive, TCR-CD3 inh inactive, PAFAH1B3 inh inactive and pPAFAH inh inactive.
Screening C[C@@H]1CN([C@@H](C)CO)C(=O)c2cc(Br)cnc2O[C@H]1CN(C)S(=O)(=O)c1cccs1 returned TCR-CD3 inh inactive.
`CCN1/C(=C/C=C/c2oc3ccc4ccccc4c3[n+]2CC)Oc2ccc3ccccc3c21` gave pPAFAH inh 41.8.
`N#C/C(=C\c1coc2ccccc2c1=O)C(N)=S` gave PAFAH1B2 FP inh inactive, PAFAH2 inh inactive, TCR-CD3 inh inactive, PAFAH1B3 inh inactive and pPAFAH inh inactive.
`COc1cccc(CN(C)C(=O)c2ccc(COc3ccc(Cl)cc3)cc2)c1OC` gave PAFAH1B2 FP inh 25, PAFAH2 inh inactive, TCR-CD3 inh inactive, PAFAH1B3 inh inactive and pPAFAH inh inactive.
For Cc1ccc(C)c(N2CCN(c3ncccc3[N+](=O)[O-])CC2)c1 the results were PAFAH1B2 FP inh inactive, PAFAH2 inh inactive, TCR-CD3 inh inactive, PAFAH1B3 inh inactive and pPAFAH inh 28.
`COC(=O)Nc1ccc(S(=O)(=O)N2CCC(C)CC2)cc1` gave PAFAH1B2 FP inh 25, PAFAH2 inh inactive, TCR-CD3 inh inactive, PAFAH1B3 inh inactive and pPAFAH inh inactive.
`CCN(CC)c1ccc(S(=O)(=O)N2CCOCC2)cc1NC(=O)COC(=O)c1ccco1` gave PAFAH1B2 FP inh inactive, PAFAH2 inh inactive, TCR-CD3 inh inactive, PAFAH1B3 inh inactive and pPAFAH inh inactive.
Screening Cc1ccc(CCNC(=O)c2nn(C)c3c2CS(=O)(=O)c2ccccc2-3)cc1 returned PAFAH1B2 FP inh inactive, PAFAH2 inh inactive, TCR-CD3 inh inactive, PAFAH1B3 inh inactive and pPAFAH inh inactive.
For CCC(=O)NC(c1ccc(Cl)cc1Cl)c1ccc2cccnc2c1O (stereo not given) the results were PAFAH1B2 FP inh inactive, PAFAH2 inh inactive, TCR-CD3 inh inactive, PAFAH1B3 inh inactive and pPAFAH inh 27.
Cc1c(C(=O)OCCOc2ccc(Br)cc2)sc(=S)n1C was read as PAFAH1B2 FP inh 28, PAFAH2 inh inactive, TCR-CD3 inh inactive, PAFAH1B3 inh inactive and pPAFAH inh inactive.
`CC(NC(=O)/C=C/c1cnc2ccccc2n1)C12CC3CC(CC(C3)C1)C2` (stereo not given) gave PAFAH1B2 FP inh 24.4, PAFAH2 inh inactive, TCR-CD3 inh inactive, PAFAH1B3 inh inactive and pPAFAH inh inactive.
`Cc1cc2c(cc1C)-n1nnnc1C(N1CCN(c3ncccc3C#N)CC1)C(=O)N2` (stereo not given) gave TCR-CD3 inh inactive.
Screening Cc1ccsc1C(C(=O)NCc1ccccc1)N(C(=O)c1csnn1)c1ccccc1 (stereo not given) returned PAFAH1B2 FP inh inactive, PAFAH2 inh inactive, TCR-CD3 inh inactive, PAFAH1B3 inh inactive and pPAFAH inh inactive.
For CCO/C=C1\SC(=S)N(c2ccc(Cl)cc2)C1=O the results were PAFAH1B2 FP inh inactive, PAFAH2 inh inactive, TCR-CD3 inh inactive, PAFAH1B3 inh inactive and pPAFAH inh inactive.
Cc1ccc(NS(=O)(=O)c2cccc(C(=O)Nc3c(C)n(C)n(-c4ccccc4)c3=O)c2)cc1 was read as pPAFAH inh 24.9.
Screening CCOC(=O)NC1(Nc2cccc(Cl)c2)Oc2ccccc2O1 returned PAFAH1B2 FP inh inactive, PAFAH2 inh inactive, TCR-CD3 inh inactive, PAFAH1B3 inh inactive and pPAFAH inh 33.
`CC1(C(=O)Nc2ccccc2Br)CCN1C(=O)Cc1ccc(Cl)cc1Cl` (stereo not given) gave TCR-CD3 inh inactive.
Screening CC(Oc1ccc2c(-c3ccccc3)cc(=O)oc2c1)C(=O)N[C@H](Cc1c[nH]c2ccccc12)C(=O)O (stereo not given in full) returned PAFAH1B2 FP inh 76.4, PAFAH2 inh inactive, TCR-CD3 inh inactive, PAFAH1B3 inh inactive and pPAFAH inh inactive.
Screening O=S(=O)(Nc1ccc(Br)cc1)c1cccc(NS(=O)(=O)c2cccs2)c1 returned PAFAH1B2 FP inh 75, PAFAH2 inh 43, TCR-CD3 inh inactive and PAFAH1B3 inh inactive.
For CCOc1ccc(CNc2ccc(N3CCCC3)cc2)cc1 the results were PAFAH1B2 FP inh inactive, PAFAH2 inh inactive, PAFAH1B3 inh inactive and pPAFAH inh 33.
COc1ccc(CCNC(=O)C(=O)NCC2OCCN2S(=O)(=O)c2ccc3c(c2)OCCO3)cc1 (stereo not given) was read as PAFAH1B2 FP inh inactive, PAFAH2 inh inactive, TCR-CD3 inh inactive, PAFAH1B3 inh inactive and pPAFAH inh inactive.
Screening CCN(C[C@H]1N[C@@](Cc2ccccc2)(C(=O)OC)[C@H]2C(=O)N(Cc3ccccc3)C(=O)[C@@H]12)C(=O)Nc1ccc(Cl)cc1 returned PAFAH1B2 FP inh inactive, PAFAH2 inh inactive, TCR-CD3 inh inactive, PAFAH1B3 inh inactive and pPAFAH inh inactive.
Screening CC(C)[C@H](NS(=O)(=O)c1ccccc1)C(=O)OCC(=O)Nc1cccc(S(N)(=O)=O)c1 returned PAFAH1B2 FP inh inactive, PAFAH2 inh inactive, TCR-CD3 inh inactive, PAFAH1B3 inh inactive and pPAFAH inh inactive.
CCOc1ccccc1C(=O)Nc1ccc2nc(N3CCN(c4ncccn4)CC3)cc(C)c2c1 was read as pPAFAH inh inactive.
For Cc1ccc(C(=O)Oc2cc(C)[nH]c(=O)c2[N+](=O)[O-])cc1 the results were PAFAH1B2 FP inh inactive, PAFAH2 inh inactive, TCR-CD3 inh inactive, PAFAH1B3 inh inactive and pPAFAH inh 29.
For CCOC(=O)Cn1c(=O)oc2cc(S(=O)(=O)Nc3cccc(C)c3)ccc21 the results were PAFAH1B2 FP inh inactive, PAFAH2 inh inactive, TCR-CD3 inh inactive, PAFAH1B3 inh inactive and pPAFAH inh 26.
CCOC(=O)N1CCN(C(=O)c2cccc(S(=O)(=O)Nc3ccc(F)cc3)c2)CC1 was read as PAFAH1B2 FP inh inactive, PAFAH2 inh inactive, TCR-CD3 inh inactive and PAFAH1B3 inh inactive.

Screening data deposited in PubChem by The Scripps Research Institute Molecular Screening Center.
